Inconclusive results are not listed. A number with no mark means an inactive call. Calls of active or inactive are those of the source. The call rests on the fitted dose curve; in most records, active means well fitted cell-killing curve with a large enough effect in the repeat runs; inconclusive means weak or mixed curves, or effect the other way; inactive means flat fitted curve, though single readings scatter.
Test: qHTS assay to identify small molecule that activate the aryl hydrocarbon receptor (AhR) signaling pathway - cell viability counter screen (AID 743086); further: nearly all actives have a fitted effect of over 45% in size;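 on viability change, negative = cytotoxic: HepG2 liver cells carrying the AhR DRE luciferase reporter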
Conditions: HepG2-AhR-luc viability, CellTiter-Fluor, 24 h; series mostly up to 70.3 µM; viability change, negative = cytotoxic: at the top concentration
Text: U.S. Tox21 Program National Center for Advancing Translational Sciences [NCATS] NIH Chemical Genomics Center [NCGC] U.S. Environmental Protection Agency [EPA] National Institutes of Environmental Health Sciences [NIEHS] National Toxicology Program [NTP] U.S. Food and Drug Administration [FDA] Tox21 Assay overview: The Aryl hydrocarbon Receptor (AhR), a member of the family of basic helix-loop-helix transcription factors, is crucial to adaptive responses to environmental changes. AhR mediates cellular responses to environmental pollutants such as aromatic hydrocarbons through induction of phase I and II enzymes but also interacts with other nuclear receptor signaling pathways A cell based HepG2-AhR-luc assay (HG2L7.5c1 cell line, developed by Dr. Michael S. Denison, University of California at Davis) was used to assess the activation of AhR. HepG2 (human hepatocellular carcinoma) cells were stably transfected with an Ah receptor-responsive firefly luciferase reporter gene plasmid containing 20 dioxin responsive elements and luciferase reporter gene. Increased luciferase activity can be used to identify the compounds that induce AhR activation. The cytotoxicity of the compounds screened against the HepG2-AhR-luc cell line was tested in parallel by measuring the cell viability using CellTiter-Fluor assay in the same wells.
Tox21 Assay Protocol Summary: 4000 cells in 5 uL/well were dispensed into white wall/solid bottom 1536-well plates using a Multidrop Combi (Thermo Fisher Scientific Inc., Waltham, MA) dispenser. After the assay plates were incubated at 37C for 5 h, 23 nL of compound or DMSO vehicle was transferred to the assay plates by a pintool station (Kalypsys, San Diego, CA). The plates were incubated at 37C for 24 hr. For cell viability measurement, 1 ul/well of CellTiter-Fluor reagent (Promega, Madison, WI) was added into the assay plates using a Flying Reagent Dispenser (FRD) (Aurora Discovery, CA),and then the assay plates were incubated at 37C for 30 min. The fluorescence intensity in the plates was measured using a ViewLux plate reader (PerkinElmer, Shelton, CT), followed by the addition of 4 uL of ONE-Glo Luciferase Assay reagent (Promega) using an FRD (Aurora Discovery). After the assay plates were incubated at room temperature for 30 min, luminescence intensity was measured using a ViewLux plate reader (Perkin Elmer).
In the case of CCCCOC(=O)CCC(=O)OCCCC, the “viability change, negative = cytotoxic” value is reported as -0.318%. In the case of CC(C)(C#N)C(C)(C)C#N, the “viability change, negative = cytotoxic” value is reported as 21.1% [at 95 µM]. With CC(O)CN1CCN(CC(=O)[O-])CCN(CC(=O)[O-])CCN(CC(=O)[O-])CC1.[Gd+3] (stereo not given) the “viability change, negative = cytotoxic” value was 16.6%. For OC[P+](CO)(CO)CO, the Potency was “inactive”. With CN(C)N the “viability change, negative = cytotoxic” value was 2.71%. In the case of CC(C)(C)N(NC(=O)c1ccc(Cl)cc1)C(=O)c1ccccc1, the Potency is reported as 17.1 µM (active). With O=C(N[C@H]1CN2CCC1CC2)c1ccc2c(c1)OCCO2 the “viability change, negative = cytotoxic” value was -0.73%. For CCCCCCCCCCCC[N+](C)(C)CCOc1ccccc1, the Potency was 68.6 µM (active). In the case of Cc1nc2ccccc2c(=O)n1-c1ccccc1Cl, the Potency is reported as 47.5 µM (active). With CCCCCCCCCCCCN(C)C the “viability change, negative = cytotoxic” value was 1.34%. In the case of CCCCCl, the Potency is reported as “inactive”. For C=CCc1ccc(OC(=O)Cc2ccccc2)c(OC)c1, the “viability change, negative = cytotoxic” value was 24.6%. For CC(=O)OC(c1ccccc1)C(Cl)(Cl)Cl (stereo not given), the “viability change, negative = cytotoxic” value was -3.05%. With SCc1ccccc1 the “viability change, negative = cytotoxic” value was 14.3% [at 95 µM]. For CC(C)CCON=O, the “viability change, negative = cytotoxic” value was 4.74%. With CC(C)CCCCCCCOC(=O)c1ccccc1C(=O)OCCCCCCCC(C)C the “viability change, negative = cytotoxic” value was 4.51%. For O=C(NC(=O)c1cc(F)c(F)cc1Cl)Nc1cc(F)ccc1N1CCC(C(=O)O)CC1, the “viability change, negative = cytotoxic” value was 15.7%. With CCCSP(=S)(OCC)Oc1ccc(SC)cc1 (stereo not given) the “viability change, negative = cytotoxic” value was 3.65%. With OCCCl the “viability change, negative = cytotoxic” value was -3.28%. For CCOc1cccc(C2(N3CCN(c4ccccc4)CC3)CCC(C)CC2)c1 (stereo not given), the “viability change, negative = cytotoxic” value was 9.67%. With ClCc1ccccc1Cl the “viability change, negative = cytotoxic” value was -1.23% [at 95 µM]. With C[C@H](N)[C@H](O)c1ccc(O)c(O)c1 the “viability change, negative = cytotoxic” value was -0.275%. With Clc1ccccc1 the “viability change, negative = cytotoxic” value was 5.11%. For CCOC(=O)c1cn2nc(OP(=S)(OCC)OCC)cc2nc1C, the “viability change, negative = cytotoxic” value was -4.58%. With CC(Oc1cc(Cl)c(Cl)cc1Cl)C(=O)O (stereo not given) the “viability change, negative = cytotoxic” value was 2.9%. With O=C1NC(=O)C(=O)C(=O)N1 the “viability change, negative = cytotoxic” value was -1.89% [at 95 µM]. For O=C=NC1CCCCC1, the “viability change, negative = cytotoxic” value was 14.3%. In the case of Cc1ccccc1, the Potency is reported as “inactive”. In the case of CCCBr, the “viability change, negative = cytotoxic” value is reported as -2.62%. In the case of CCCCC1C(=O)NC(=O)N(C2CCCCC2)C1=O (stereo not given), the “viability change, negative = cytotoxic” value is reported as 13.9%. For O=C(Cc1ccccc1)OCCc1ccccc1, the “viability change, negative = cytotoxic” value was -0.726%. For CCOP(=S)(OCC)SCSc1cc(Cl)ccc1Cl, the “viability change, negative = cytotoxic” value was 14.6%. In the case of COc1ccc(C(O)(c2cncnc2)C2CC2)cc1 (stereo not given), the “viability change, negative = cytotoxic” value is reported as -0.855%. With CCC(C)(C)O the “viability change, negative = cytotoxic” value was 0.56%. For CCC1(C2=NCCN2)Cc2ccccc2O1 (stereo not given), the “viability change, negative = cytotoxic” value was 8.37%. For CC(C)c1ccc(OP(=O)(Oc2ccc(C(C)C)cc2)Oc2ccc(C(C)C)cc2)cc1, the Potency was “inactive”. In the case of CCC1(CCC(C)C)C(=O)NC(=O)NC1=O, the “viability change, negative = cytotoxic” value is reported as -0.284%. With CC(=O)NNc1ccccc1 the “viability change, negative = cytotoxic” value was -7.22%. For CCCN(CCC)C(=O)Cc1c(-c2ccc(Cl)cc2)nc2ccc(Cl)cn12, the “viability change, negative = cytotoxic” value was -6.01%. For CC[N+]1(C)CCCC(OC(=O)C(O)(c2ccccc2)c2ccccc2)C1 (stereo not given), the “viability change, negative = cytotoxic” value was 10.3%.

Reference: PubChem BioAssay (Tox21)
On the % scale 0 is the no-effect control and ±100 the full control effect; potency means the concentration at half of the fitted maximal effect.
